For this assay, the target named is Follistatin (Homo sapiens) (UniProt P19883). The assay can be described thus: FST protein binding to printed compounds – biochemical, small-molecule microarray, 635/667 nm fluorescence, primary screen (AID 1132). The note with it: 635 nm fluorescence, higher = more signal.
Chain of Follistatin (Homo sapiens) (P19883 whole entry, looked up): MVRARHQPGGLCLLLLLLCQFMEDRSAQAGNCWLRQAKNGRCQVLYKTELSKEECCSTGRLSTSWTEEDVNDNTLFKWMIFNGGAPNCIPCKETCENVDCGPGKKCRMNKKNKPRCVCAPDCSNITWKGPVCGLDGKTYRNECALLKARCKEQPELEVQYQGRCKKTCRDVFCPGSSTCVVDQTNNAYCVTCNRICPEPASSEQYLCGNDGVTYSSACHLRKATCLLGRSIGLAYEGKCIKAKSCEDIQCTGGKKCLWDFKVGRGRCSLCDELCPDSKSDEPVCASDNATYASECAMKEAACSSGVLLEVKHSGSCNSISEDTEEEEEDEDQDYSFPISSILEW
In the case of `C=C(C)C1C(=C)CN([C@H](CO)c2ccccc2)C1=O` (stereo not given in full), the composite z-score was 0.189.

For the compound `COc1ccc(C(O)C2C=CC3C(=O)N(c4ccccc4)C(=O)C3N2Nc2ccccc2F)cc1OCc1ccccc1` (stereo not given), the composite z-score came to 0.634.

Compound `COCCCNC(=O)[C@@]1(Cc2ccccc2)N=C(c2ccc(OCCCO)cc2)O[C@H]1c1ccccc1` yielded a composite z-score of 0.448.

The compound `CC(C)C(CO)N1C(=O)[C@@H]2[C@H]3C(=O)OCC=C[C@H]3OC23C=CCN(C(C)C)C(=O)[C@@H]13` (stereo not given in full) came in with a composite z-score of 0.405. As to `[N-]=[N+]=Nc1ccccc1[C@H]1OC(c2ccc(OCCCO)cc2)=N[C@@]1(Cc1ccccc1)C(=O)O`, the composite z-score is 1.17. To `Cc1ccc(S[C@]2(C(=O)NC(C)C)CC(=O)N(Cc3ccccc3Cl)[C@@H]2c2ccc(CO)cc2I)cc1` belongs 0.237. Under `CN(C)CCCCCCNC(=O)[C@@H]1C[C@@H]2C(=O)N[C@@H](CCCCN)C(=O)N2[C@@H]1c1cccc(OCCO)c1` stands 1.45. To `CC(C)(C)OC(=O)CC[C@]12N=C(c3ccc(OCCCO)cc3)O[C@H]1c1ccccc1N(CCS(=O)(=O)c1ccccc1)C2=O` belongs 1.17; to `COCCn1c(C(=O)N2CCCC2)cc2c1C[C@H]1CN(C(=O)c3ccccc3)[C@@](Cc3ccc(F)cc3)(C(=O)OC)[C@@H]21`, 0.35. For `CC1CC/C=C\[C@H]2OC34C=CCN(C(C)(C)C)C(=O)[C@H]3N(CCCCCCO)C(=O)[C@@H]4C2C(=O)O1` (stereo not given in full), the composite z-score was -0.49. `COCCOC(=O)N1C(=O)[C@@]2(c3cc(C#Cc4ccc(OC)cc4)ccc31)[C@H](C(N)=O)[C@H]1C(=O)O[C@H](c3ccccc3)[C@H](c3ccccc3)N1[C@@H]2c1ccccc1OCCO` registered a composite z-score of 1.3. Under `O=C1OCCC/C=C\[C@H]2OC34C=CCN(c5ccc6ccccc6c5)C(=O)[C@H]3N(CCCCCCO)C(=O)[C@@H]4C12` (stereo not given in full) stands -0.179. Under `COc1ccc([C@H]2C[C@H]3C(Br)=C[C@@H]2C(=O)[C@]32CO2)cc1` stands 0.6; under `COCCOC(=O)N1C(=O)[C@@]2(c3cc(C#CCCO)ccc31)[C@H](c1ccc(OCCO)cc1)N1[C@H](c3ccccc3)[C@H](c3ccccc3)OC(=O)[C@H]1[C@@H]2C(=O)N1CCN(c2ncccn2)CC1`, 1.3.

The compound `Cc1ccc(C(C)CC(O)C2C=CC3C(=O)N(C)C(=O)C3N2NC(=O)OC(C)(C)C)o1` (stereo not given) registered a composite z-score of 0.997.

In turn, `C=CC[C@@]1(C(=O)N(C)C)N=C(c2ccc(OCCCO)cc2)O[C@@H]1c1ccccc1N=[N+]=[N-]` returned a composite z-score of 1.28.

As to `COCCOC(=O)N1C(=O)[C@@]2(c3cc(C#CCCO)ccc31)[C@H](C(=O)Nc1nc3ccccc3s1)[C@H]1C(=O)O[C@H](c3ccccc3)[C@H](c3ccccc3)N1[C@@H]2c1ccc(OCCO)cc1`, the composite z-score was 1.27. Under `O=C(c1ccccc1)N1Cc2ccccc2[C@@H]2OC(c3ccc(OCCCO)cc3)=N[C@]2(Cc2ccccc2)C1=O` stands 1.32; under `NCCCCCNC(=O)[C@@H]1C[C@@H]2C(=O)N[C@@H](Cc3ccccc3)C(=O)N2[C@@H]1c1cccc(OCCO)c1`, 0.574. Under `COc1ccc([C@H]2OC[C@@H]3CC4(CC=CC4)C(=O)N32)cc1` stands 1.4; under `CN1C(=O)C2C=CC(C(O)Cc3ccccc3)N(Nc3ccccc3)C2C1=O` (stereo not given), 0.27; under `[N-]=[N+]=NCc1ccccc1[C@@H]1OC(c2ccc(OCCCO)cc2)=N[C@]1(Cc1ccccc1N=[N+]=[N-])C(=O)N1CCOCC1`, 1.31. Under `COc1ccc(CCNC(=O)[C@@]2(Sc3ccc(C)cc3)CC(=O)N(C3CCCCC3)[C@@H]2c2ccc(CO)cc2I)cc1` stands 0.884; under `[N-]=[N+]=NCc1ccccc1[C@@H]1OC(c2ccc(OCCCO)cc2)=N[C@]1(CCS(=O)(=O)c1ccccc1)C(=O)NCc1ccccc1`, 1.47; under `O=C1OCC=C[C@H]2OC34C=CCN(CCN5CCOCC5)C(=O)[C@H]3N(CCCO)C(=O)[C@@H]4[C@@H]12` (stereo not given in full), 0.216. Turning to `CCc1oc(CC[C@@H](CO)NC(=O)NCCn2cc(C3(O)CCCCC3)nn2)c(C(=O)OC)c1C(=O)OC`, the composite z-score amounted to 1.28.

In turn, `COC(=O)[C@@]1(Cc2ccc(F)cc2)[C@H]2c3cc(C(=O)N(C)C)n(Cc4nc5ccccc5[nH]4)c3C[C@H]2CN1C(=O)c1ccccc1` registered a composite z-score of 0.526. To `COc1ccc(CCN2C(=O)[C@@]3(c4ccc([N+](=O)[O-])cc4)CC(=O)N(C4CCCCC4)[C@@H]3c3ccc(CO)cc32)cc1` belongs 1.42; to `O=C(O)[C@@]1(CCS(=O)(=O)c2ccccc2)COC(c2ccc(OCCCO)cc2)=N1`, 0.0153; to `CC(C)C[C@@H]1NC(=O)[C@H]2C[C@@H](C(=O)NCCCCCCN)[C@@H](c3ccc(O)cc3)N2C1=O`, 1.32.

Source of the values: PubChem BioAssay.
